Several values for one entry are separate records, joined by “and”; a condition that tells them apart may be missing. Equal entries are not always repeated. Records with an inconclusive call do not appear. A call without a number means that no potency is given here. Activity calls are given as the source filed them. Unless noted, the call rests on the fitted dose curve; in most records, active means well fitted curve in the direction sought with a large enough effect; inconclusive means small, poorly fitted or top-dose-only effect, or another doubt; inactive means no such curve, though single readings can be large; an effect the other way counts as inactive or inconclusive.
Columns and labels:
[1] = target: Glucocorticoid receptor (Homo sapiens) (UniProt P04150); assay: GR-GFP Redistribution (AID 450;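 active means compounds whose dose series gives a full or clear partial fitted curve of increased nuclear translocation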; further: potency means the concentration at half of the fitted maximal effect); conditions: U2OS GR-GFP nuclear translocation, laser cytometry, 2 h
[2] = target: Glucocorticoid receptor (Homo sapiens) (UniProt P04150); assay: GR-EFC Redistribution (AID 451; calls by dose curve; further: potency means the concentration at half of the fitted maximal effect); conditions: CHO-K1 GR-EFC translocation, beta-gal luminescence, 2 h
Procedure, shortened: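 CHO-K1 cells expressing nuclear EA and GR-ED fragments of b-gal; compounds titrated up to 46 uM final, 2 h at 37 C. GR nuclear translocation read as complemented b-gal luminescence after 1 h RT detection.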

[3] = target: Mitogen-activated protein kinase 10 (Mus musculus) (UniProt Q61831); assay: JNK3 AlphaScreen Assay (AID 530; active means well fitted curve in either direction with a large enough effect, not every such curve was filed as active;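 further: kinase came from lysate of stimulated human HepG2 cells; signal reports phosphorylation of biotinylated GST-cJun 1-79 at Ser73 with 10 µM ATP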); conditions: JNK3 lysate, c-Jun phosphorylation; series mostly up to 57.1 µM
Procedure, shortened: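 HepG2 lysate (IL-1b/TNFa pre-activated) + biotin-GST-cJun 1-79 + anti-pSer73 cJun; cpd titration, 15 min RT; ATP 10 uM start; Tris pH 7.6, MgCl2, DTT, vanadate; beads in EDTA buffer; AlphaScreen.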

[4] = target: Cytochrome P450 2C19 (Homo sapiens) (UniProt P33261); assay: qHTS Assay for Inhibitors and Substrates of Cytochrome P450 2C19 (AID 899); conditions: recombinant CYP2C19, luciferin-H EGE luminescence; series mostly up to 57.1 µM; further: potency means the concentration at half of the fitted maximal effect; nearly all actives have a fitted effect of over 60% in size
Procedure, shortened: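 Luminescent read-out of luciferin formed from Luciferin-H EGE (10uM, equal to KM). Enzyme 5nM in 50mM KPO4; compound added, 10 min at 37C, then NADPH regenerating system for 60 min at 37C. Full inhibition defined by 57uM ketoconazole.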

[5] = qHTS Assay for Lipid Storage Modulators (AID 1519; calls by dose curve); conditions: Drosophila S3 cells, BODIPY lipid droplet/cell ratio, laser cytometry, cells loaded with oleic acid; for activity change, negative = inhibition: at 57.5 µM (top of the series)
Procedure, shortened: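 Cells seeded at 5,000 per well were treated with compounds over a concentration series and loaded with oleic acid (400 uM, as added). Lipid droplet fluorescence (488 nm excitation, 500-530 nm channel) was read by laser-scanning cytometry and normalized to 20 uM Triacsin C.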

[6] = target: Ubiquitin carboxyl-terminal hydrolase 1 (Homo sapiens) (UniProt O94782); assay: Inhibitors of USP1/UAF1: Pilot qHTS (AID 504865); conditions: purified USP1/UAF1, Ub-rhodamine cleavage fluorescence; series mostly up to 114 µM;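 further: rhodamine fluorescence freed from ubiquitin-rhodamine substrate followed over time; top concentration of the series differs between compounds; nearly all actives have a fitted effect of over 35% in size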
Procedure, shortened: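 1nM USP1/UAF1 + cpd, 15 min RT; start w/ Ub-Rho 150nM final; kinetic FL 480/540 nm, 6 reads q60 s. Buffer 50mM HEPES pH 7.8, 0.5mM EDTA, 1mM TCEP, 0.01% Tween-20, 0.1 mg/ml BSA.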

[7] = target: DNA dC->dU-editing enzyme APOBEC-3G (Homo sapiens) (UniProt Q9HC16); assay: qHTS for inhibitors of Vif-A3G interactions: Validation (AID 588379); conditions: Vif-A3G protein interaction assay; series mostly up to 46.1 µM
Procedure, shortened: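 Yellow fluorescence (Ex 488, Em 500-530) of Vif-coexpressing HeLa A3G-eYFP cells, scanned by Acumen cytometer, reports blocked A3G degradation. Cells plated at 700/well overnight at 37 deg C before compound addition, then a further overnight compound incubation at 37 deg C.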

[8] = system: Zika virus NS2B-NS3 protease; assay: Primary screen GU AMC qHTS for Zika virus inhibitors (AID 1347154); conditions: Zika NS2B-NS3 unlinked protease, AMC fluorogenic substrate; series mostly up to 54.1 µM; further: nearly all actives have a fitted effect of over 70% in size
Procedure, shortened: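 Unlinked Zika NS2B hydrophilic domain–NS3 protease complex at 25 nM in 10 mM Tris-HCl pH 8.0, 0.01% Tween 20, with an AMC peptide substrate. Fluorescence change (340/450 nm) over 15 min at room temperature, normalized to controls, fitted to 4-parameter Hill.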

[9] = Primary qHTS for small molecule stabilizers of the endoplasmic reticulum resident proteome: Secreted ER Calcium Modulated Protein (SERCaMP) assay (AID 1508630); conditions: SH-SY5Y GLuc-SERCaMP (Gaussia luciferase released on ER calcium loss) secretion, thapsigargin, luminescence; series mostly up to 38.4 µM
Procedure, shortened: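 The SH-SY5Y reporter protocol was run at 3 concentrations up to 38.3 uM (primary) or 11 concentrations (follow-up): 16 h compound, 100 nM thapsigargin for 4 h, then extracellular luciferase luminescence.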

[10] = target: 3',5'-cyclic-AMP phosphodiesterase 4B (Homo sapiens) (UniProt Q07343); assay: qHTS Assay for Inhibitors of PDE-IV (AID 607; active means well fitted activation curve with a large enough effect in the main read-out, with a control signal flat, not every such curve was filed as active); conditions: HEK293 ACTOne CNG channel cells, membrane potential fluorescence; series mostly up to 22.9 µM
Procedure, shortened: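 Live HEK293 cells with a modified cyclic nucleotide-gated (CNG) channel report intracellular cAMP via membrane-potential dye fluorescence (ex 535/em 590 nm). Endogenous PDE-IV was targeted. Compounds were tested at up to 22.9 uM final; RO 20-1724 100 uM served as control.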

[11] = target: Cytochrome P450 1A2 (Homo sapiens) (UniProt P05177); assay: p450-cyp1a2 (AID 410; calls by dose curve); conditions: recombinant CYP1A2, luciferin-ME demethylation, luminescence; series mostly up to 57 µM
Procedure, shortened: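 Read-out is luminescence from luciferin produced by CYP1A2 demethylation of Luciferin-ME (100uM, at Km). Detection reagent stopped the 60 min NADPH-dependent reaction; signals were normalized to 57 uM furafylline.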

[12] = target: Cytochrome P450 3A4 (Homo sapiens) (UniProt P08684); assay: qHTS Assay for Activators of Cytochrome P450 3A4 (AID 885); conditions: recombinant CYP3A4, Luciferin-PPXE luminescence, 60 min; series mostly up to 57.1 µM; further: nearly all actives have a fitted effect of over 65% in size
Procedure, shortened: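 Using 20nM recombinant human CYP3A4 in potassium phosphate (200mM), substrate Luciferin-PPXE at 25uM, luminescent luciferin detection followed a 60-min RT NADPH reaction; data scaled to 57 uM ketoconazole.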

[13] = measured here: cell count channel max response
[14] = measured here: lipid channel max response

Chain of Ubiquitin carboxyl-terminal hydrolase 1 (Homo sapiens) (O94782 whole entry, looked up): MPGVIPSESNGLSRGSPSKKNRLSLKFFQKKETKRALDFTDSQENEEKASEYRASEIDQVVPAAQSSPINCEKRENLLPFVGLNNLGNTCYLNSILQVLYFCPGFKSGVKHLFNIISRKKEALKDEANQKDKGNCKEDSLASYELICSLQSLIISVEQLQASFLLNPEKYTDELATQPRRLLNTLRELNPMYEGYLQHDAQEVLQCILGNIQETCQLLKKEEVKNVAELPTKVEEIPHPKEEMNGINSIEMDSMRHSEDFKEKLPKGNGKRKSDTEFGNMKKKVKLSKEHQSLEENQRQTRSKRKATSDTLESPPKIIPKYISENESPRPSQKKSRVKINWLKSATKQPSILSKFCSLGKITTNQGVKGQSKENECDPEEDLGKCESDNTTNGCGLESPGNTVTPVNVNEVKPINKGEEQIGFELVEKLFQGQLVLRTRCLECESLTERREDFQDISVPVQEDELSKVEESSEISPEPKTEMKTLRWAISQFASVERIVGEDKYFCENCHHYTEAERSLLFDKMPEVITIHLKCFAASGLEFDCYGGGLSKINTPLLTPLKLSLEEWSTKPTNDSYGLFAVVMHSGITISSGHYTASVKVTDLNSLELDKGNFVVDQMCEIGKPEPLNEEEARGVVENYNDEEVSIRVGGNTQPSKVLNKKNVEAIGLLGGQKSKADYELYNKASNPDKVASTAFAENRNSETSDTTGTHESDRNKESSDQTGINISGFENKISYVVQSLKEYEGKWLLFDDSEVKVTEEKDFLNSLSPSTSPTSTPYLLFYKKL
Chain of Glucocorticoid receptor (Homo sapiens) (P04150 whole entry, looked up, the tested form may be a part): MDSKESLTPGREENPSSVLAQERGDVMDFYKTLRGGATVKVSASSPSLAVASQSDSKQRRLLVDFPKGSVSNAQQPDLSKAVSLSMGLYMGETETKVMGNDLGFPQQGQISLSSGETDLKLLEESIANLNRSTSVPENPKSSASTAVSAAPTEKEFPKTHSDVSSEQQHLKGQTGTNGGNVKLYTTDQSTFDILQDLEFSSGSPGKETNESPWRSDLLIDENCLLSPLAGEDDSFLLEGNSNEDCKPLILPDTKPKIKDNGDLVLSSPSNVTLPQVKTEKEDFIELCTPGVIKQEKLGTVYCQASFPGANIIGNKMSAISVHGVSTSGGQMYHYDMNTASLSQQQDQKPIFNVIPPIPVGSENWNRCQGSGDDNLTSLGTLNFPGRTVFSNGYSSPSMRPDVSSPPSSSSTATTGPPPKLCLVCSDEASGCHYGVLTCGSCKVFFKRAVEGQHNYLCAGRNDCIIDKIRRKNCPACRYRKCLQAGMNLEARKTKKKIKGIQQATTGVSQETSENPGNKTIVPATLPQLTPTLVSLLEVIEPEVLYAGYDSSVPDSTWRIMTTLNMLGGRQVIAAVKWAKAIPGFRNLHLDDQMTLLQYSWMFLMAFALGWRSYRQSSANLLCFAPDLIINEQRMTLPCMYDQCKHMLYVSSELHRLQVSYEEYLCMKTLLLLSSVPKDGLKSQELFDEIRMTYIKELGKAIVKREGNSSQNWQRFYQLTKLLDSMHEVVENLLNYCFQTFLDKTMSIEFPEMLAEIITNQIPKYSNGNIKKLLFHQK
Chain of 3',5'-cyclic-AMP phosphodiesterase 4B (Homo sapiens) (Q07343 whole entry, looked up): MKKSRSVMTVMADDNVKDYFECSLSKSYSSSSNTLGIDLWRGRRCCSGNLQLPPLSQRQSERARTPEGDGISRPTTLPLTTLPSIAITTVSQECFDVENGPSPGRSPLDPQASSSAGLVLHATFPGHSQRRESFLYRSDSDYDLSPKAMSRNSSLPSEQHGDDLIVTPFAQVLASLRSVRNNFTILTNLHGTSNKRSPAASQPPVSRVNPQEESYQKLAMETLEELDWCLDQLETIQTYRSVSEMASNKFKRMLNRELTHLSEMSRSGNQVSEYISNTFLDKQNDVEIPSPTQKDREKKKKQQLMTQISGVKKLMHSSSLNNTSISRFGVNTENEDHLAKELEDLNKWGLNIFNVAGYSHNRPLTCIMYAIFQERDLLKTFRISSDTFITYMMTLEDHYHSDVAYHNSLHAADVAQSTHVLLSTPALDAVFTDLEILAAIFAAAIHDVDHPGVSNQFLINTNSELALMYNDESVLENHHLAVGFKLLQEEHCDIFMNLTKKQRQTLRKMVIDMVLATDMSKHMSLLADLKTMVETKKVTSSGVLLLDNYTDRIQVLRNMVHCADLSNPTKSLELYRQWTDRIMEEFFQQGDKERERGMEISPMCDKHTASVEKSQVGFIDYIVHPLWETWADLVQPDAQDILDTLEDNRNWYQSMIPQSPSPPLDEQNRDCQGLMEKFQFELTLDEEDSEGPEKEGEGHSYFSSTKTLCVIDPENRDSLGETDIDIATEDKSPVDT
Chain of DNA dC->dU-editing enzyme APOBEC-3G (Homo sapiens) (Q9HC16 whole entry, looked up): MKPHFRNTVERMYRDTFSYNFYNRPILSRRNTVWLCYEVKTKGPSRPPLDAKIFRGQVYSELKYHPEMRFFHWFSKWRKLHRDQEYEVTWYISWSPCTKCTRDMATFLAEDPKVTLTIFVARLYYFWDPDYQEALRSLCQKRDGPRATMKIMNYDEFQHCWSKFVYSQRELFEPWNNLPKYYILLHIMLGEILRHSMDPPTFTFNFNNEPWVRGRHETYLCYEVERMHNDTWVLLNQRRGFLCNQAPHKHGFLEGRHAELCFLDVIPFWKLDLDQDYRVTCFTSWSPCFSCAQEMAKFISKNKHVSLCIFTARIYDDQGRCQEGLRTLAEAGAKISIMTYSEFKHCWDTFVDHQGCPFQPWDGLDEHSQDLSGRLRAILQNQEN
Chain of Cytochrome P450 3A4 (Homo sapiens) (P08684 whole entry, looked up): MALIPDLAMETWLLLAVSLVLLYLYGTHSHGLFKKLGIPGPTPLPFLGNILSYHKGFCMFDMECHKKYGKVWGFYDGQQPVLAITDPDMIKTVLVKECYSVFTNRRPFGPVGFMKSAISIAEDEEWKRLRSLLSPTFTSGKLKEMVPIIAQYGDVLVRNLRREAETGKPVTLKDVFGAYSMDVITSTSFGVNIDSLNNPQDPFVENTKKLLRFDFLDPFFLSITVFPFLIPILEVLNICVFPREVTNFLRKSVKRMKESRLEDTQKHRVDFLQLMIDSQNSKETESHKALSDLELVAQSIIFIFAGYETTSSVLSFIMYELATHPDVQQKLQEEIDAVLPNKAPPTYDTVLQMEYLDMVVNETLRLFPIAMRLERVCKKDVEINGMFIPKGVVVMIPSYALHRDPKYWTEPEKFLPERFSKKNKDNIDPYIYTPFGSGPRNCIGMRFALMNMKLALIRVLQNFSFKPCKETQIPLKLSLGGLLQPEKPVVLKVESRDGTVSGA
Chain of Cytochrome P450 2C19 (Homo sapiens) (P33261 whole entry, looked up): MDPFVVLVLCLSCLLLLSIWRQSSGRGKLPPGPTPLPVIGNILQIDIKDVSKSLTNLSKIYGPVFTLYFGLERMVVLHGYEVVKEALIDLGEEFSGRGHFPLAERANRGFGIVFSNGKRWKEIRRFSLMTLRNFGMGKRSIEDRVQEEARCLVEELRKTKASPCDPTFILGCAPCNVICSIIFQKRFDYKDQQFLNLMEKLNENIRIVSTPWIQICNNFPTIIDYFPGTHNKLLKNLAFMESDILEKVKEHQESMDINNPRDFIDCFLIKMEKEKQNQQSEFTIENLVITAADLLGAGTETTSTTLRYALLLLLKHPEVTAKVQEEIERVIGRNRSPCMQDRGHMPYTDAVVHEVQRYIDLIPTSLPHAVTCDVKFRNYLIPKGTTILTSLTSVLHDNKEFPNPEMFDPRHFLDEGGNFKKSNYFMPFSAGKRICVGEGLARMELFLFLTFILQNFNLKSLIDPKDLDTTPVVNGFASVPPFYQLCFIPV
Chain of Cytochrome P450 1A2 (Homo sapiens) (P05177 whole entry, looked up): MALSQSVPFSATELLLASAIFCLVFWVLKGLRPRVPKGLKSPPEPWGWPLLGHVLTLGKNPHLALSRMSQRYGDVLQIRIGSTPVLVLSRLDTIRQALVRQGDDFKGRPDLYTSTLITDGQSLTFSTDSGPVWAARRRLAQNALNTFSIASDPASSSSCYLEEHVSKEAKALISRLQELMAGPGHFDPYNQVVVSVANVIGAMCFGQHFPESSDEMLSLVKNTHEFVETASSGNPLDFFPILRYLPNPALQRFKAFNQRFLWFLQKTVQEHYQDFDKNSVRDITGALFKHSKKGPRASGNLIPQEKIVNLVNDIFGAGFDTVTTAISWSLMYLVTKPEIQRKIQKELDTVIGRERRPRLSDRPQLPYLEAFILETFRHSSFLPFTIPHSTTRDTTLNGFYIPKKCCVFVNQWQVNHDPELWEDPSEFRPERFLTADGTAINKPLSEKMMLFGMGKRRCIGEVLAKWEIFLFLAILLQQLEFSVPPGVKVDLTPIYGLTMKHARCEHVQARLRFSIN

NC1(C(=O)O)C[C@@H](C(=O)O)[C@H](C(=O)O)C1
Potency [1]: > 46 µM (inactive) | Potency [2]: > 46 µM (inactive) | Potency [3]: inactive | Potency [4]: 7.94 µM (active) | activity change, negative = inhibition [5]: 7.04% (inactive) and 6.44% (inactive) | max response [5, 13]: 8.99% and 4.7% | max response [5, 14]: 18.3% and 11.3% | Potency [6]: inactive | Potency [7]: inactive | Potency [8]: inactive | Potency [9]: inactive

OC[C@@H]1O[C@@H](n2cnc3c(N[C@H]4CCC[C@@H]4O)ncnc32)[C@H](O)[C@H]1O
Potency [1]: > 46 µM (inactive) | Potency [2]: > 46 µM (inactive) | Potency [3]: inactive | Potency [10]: inactive | activity change, negative = inhibition [5]: 3.72% (inactive) | max response [5, 13]: -18.9% | max response [5, 14]: -17.5% | Potency [6]: inactive | Potency [7]: inactive | Potency [8]: inactive | Potency [9]: inactive

Cc1ccccc1N=C(N)Nc1ccccc1C
Potency [11]: inactive | Potency [2]: > 46 µM (inactive) | Potency [3]: inactive | activity change, negative = inhibition [5]: 3.82% (inactive) | max response [5, 13]: 2.46% | max response [5, 14]: 7.24% | Potency [6]: inactive | Potency [7]: inactive | Potency [8]: inactive | Potency [9]: inactive

NCCCNCCCCN(CCCN)/[N+]([O-])=N/O
Potency [1]: > 46 µM (inactive) | Potency [2]: > 46 µM (inactive) | Potency [3]: inactive | Potency [10]: inactive | activity change, negative = inhibition [5]: -0.752% (inactive) | max response [5, 13]: -8.77% | max response [5, 14]: -8.94% | Potency [6]: inactive | Potency [7]: inactive | Potency [8]: inactive | Potency [9]: inactive

O=C(O)CCC/C=C\C[C@@H]1CO[C@H](C(F)(F)F)O[C@@H]1c1ccccc1O
Potency [1]: > 46 µM (inactive) | Potency [2]: > 46 µM (inactive) | Potency [3]: inactive | Potency [12]: inactive | activity change, negative = inhibition [5]: 0.11% (inactive) | max response [5, 13]: -8.58% | max response [5, 14]: -8.44% | Potency [6]: inactive | Potency [7]: inactive | Potency [8]: inactive | Potency [9]: inactive

CCNC(=O)[C@H]1O[C@H](n2cnc3c(N)nc(NCCc4ccc(CCC(=O)O)cc4)nc32)[C@@H](O)[C@@H]1O
Potency [1]: > 46 µM (inactive) | Potency [2]: > 46 µM (inactive) | activity change, negative = inhibition [5]: -4.61% (inactive) | max response [5, 13]: -14.7% | max response [5, 14]: -19.8% | Potency [6]: inactive | Potency [7]: inactive | Potency [8]: inactive | Potency [9]: inactive

C[C@@H](CC(=O)O)[C@@H](N)C(=O)O
Potency [1]: > 46 µM (inactive) | Potency [2]: > 46 µM (inactive) | Potency [3]: inactive | Potency [10]: inactive | activity change, negative = inhibition [5]: -3.19% (inactive) | max response [5, 13]: -10.3% | max response [5, 14]: -14.3% | Potency [7]: inactive | Potency [8]: inactive | Potency [9]: inactive

N[C@@](C(=O)O)(c1ccc(P(=O)(O)O)cc1)C1CC1
Potency [1]: > 46 µM (inactive) | Potency [2]: > 46 µM (inactive) | Potency [3]: inactive | activity change, negative = inhibition [5]: -7.82% (inactive) | max response [5, 13]: 3.93% | max response [5, 14]: -1.11% | Potency [7]: inactive | Potency [8]: inactive | Potency [9]: inactive

C[N+](C)(CCCCCC[N+](C)(C)CCCN1C(=O)c2ccccc2C1=O)CCCN1C(=O)c2ccccc2C1=O
Potency [1]: > 46 µM (inactive) | Potency [2]: > 46 µM (inactive) | Potency [3]: inactive | activity change, negative = inhibition [5]: -4.59% (inactive) | max response [5, 13]: -18.6% | max response [5, 14]: -20.9% | Potency [6]: inactive | Potency [7]: inactive | Potency [8]: inactive | Potency [9]: inactive
